Screens: PubChem BioAssay, The Scripps Research Institute Molecular Screening Center
DAX1 inh-1: blocks DAX1 repression of SF-1 activated StAR promoter; 370,000 compounds, 1.1% hits; HEK293T StAR-luciferase reporter, SF-1/DAX-1 repression relief; inhibition, % at 6.8 µM; AID 652010;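 active = inhibition above the mean over all tested compounds plus 3 SD, cut at about 3.6% in these data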;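 also: higher inhibition means more luminescence from relief of DAX-1 repression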
ssDAF-12 act: activators of S. stercoralis DAF-12 nuclear receptor. HEK293 ssDAF-12/GRIP1 lit1-tk-luc reporter, luminescence; % of 3 µM dafachronic acid response. 370,000 compounds, 1% hits. activation, % at 6.8 µM;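 active = activation above the mean over all tested compounds plus 3 SD, cut at about 0.9% in these data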
AHR act: activators of human aryl hydrocarbon receptor; 320,000 compounds, 2.5% hits; activation, % at 5 µM; AID 2796; P35869; AHR-responsive luciferase reporter cells, luminescence; in the data active = activation above about 47%
hgDAF12 agonist: hgDAF-12 agonism, primary luciferase screen; HEK293 GAL4-hgDAF12 UAS-luciferase reporter, agonist luminescence; normalized to butyrate control; 370,000 compounds, 1.8% hits; activation, % at 6.8 µM;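 active = activation above a cutoff set at the mean of all screened compounds plus 3 SD, cut at about 10% in these data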
DAX1 inh-2: inhibitors of human orphan nuclear receptor DAX1 (NR0B1); P51843; HEK293 Gal4-DAX1 luciferase reporter, luminescence; inhibition, % at 6.75 µM; 340,000 compounds, 0.99% hits; AID 504766;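 active = inhibition above the mean over all tested compounds plus 3 SD, cut at about 4.2% in these data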;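 also: inhibition shows as a rise in luminescence from relieved DAX1 repression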
Target sequence (P51843 207-470 limits assumed): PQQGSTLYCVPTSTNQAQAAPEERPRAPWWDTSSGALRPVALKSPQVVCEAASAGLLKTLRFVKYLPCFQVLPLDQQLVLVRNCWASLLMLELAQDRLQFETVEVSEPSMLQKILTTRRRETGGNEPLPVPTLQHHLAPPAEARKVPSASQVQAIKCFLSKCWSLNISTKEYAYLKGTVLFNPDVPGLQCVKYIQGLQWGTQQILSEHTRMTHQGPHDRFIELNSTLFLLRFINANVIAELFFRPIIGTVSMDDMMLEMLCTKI
hcDAF12 agonist: activators of H. contortus DAF-12 nuclear receptor. HEK293 hcDAF-12 lit1-tk-luc reporter, luminescence; 0% DMSO, 100% Δ7-dafachronic acid. activation, % at 6.8 µM. 370,000 compounds, 1.4% hits. AID 652067;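 active = activation above the mean of all tested compounds plus 3 SD, cut at about 5.5% in these data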
AHR act confirm: confirmation of human aryl hydrocarbon receptor activators. shares compounds with AHR act. human cells, AHR-responsive luciferase reporter, luminescence. activation, % at 9 µM. 2,300 compounds, 87% hits; in the data active = activation above about 49%;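 also: HepG2 hepatoma cells carrying a DRE-driven firefly luciferase reporter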
PXR counter: counter-screen for AHR activators: human PXR activators; shares compounds with AHR act; cell-based PXR reporter, luciferase luminescence; activation, % at 11.6 µM; 2,300 compounds, 88% hits; in the data active = activation above about 11%;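 also: human hepatoma DPX-2 cells expressing full-length human PXR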
Large screens that a line does not name were inactive (follow-up assays come after a bar, where shown). This is a sample that favours compounds with a hit; in the whole collection about 5.7% have one here.

Oc1ccc(/C=N/NC(=S)NC2CC3CCC2C3)cc1 (centres undefined)	none
CN1C(=O)S/C(=C/c2cccnc2)C1=O	none
CCCCNC(=O)C12CCC(C)(C(=O)C1Br)C2(C)C (centres undefined)	none
COc1ccc(OC)c(NC2=NC3(CCCC3)N=C(N)N2)c1	AHR act 84 | AHR act confirm 61 | PXR counter 11
COc1cc2nc(CN(C)Cc3nc4ccccc4c(=O)[nH]3)[nH]c(=O)c2cc1OC	none
CCCc1cc(=O)oc2cc(C)cc(OCC(=O)NCc3cccnc3)c12	none
COc1ccc(C(=O)NN)cc1COc1ccc(Br)cc1	AHR act 102 | AHR act confirm 90 | PXR counter 17
Cc1c(/C=C/C(=O)c2ccccc2)cnn1C	none
CSCc1ccc(C(=O)N2CCCC(Nc3ccc4c(c3)OCCO4)C2)o1 (centres undefined)	none
C(=N\Nc1ncnc2sc3c(c12)CCC3)/c1ccncc1	AHR act 81 | AHR act confirm 124 | PXR counter 29
CN(c1cccc(NS(=O)(=O)c2cccc([N+](=O)[O-])c2)c1)S(C)(=O)=O	none
COc1ccccc1CC(=O)Nc1ccon1	none
COc1cc(NC(=O)C/C(C)=N/NC(=O)c2ccccn2)c(OC)cc1Cl	AHR act 114, hgDAF12 agonist 13 | AHR act confirm 70 | PXR counter 14
S=C(NNc1ccc2ccccc2c1)NC1CCCCC1	AHR act 107.6 | AHR act confirm 89.8 | PXR counter 99.1
COc1ccccc1NC(=O)C(=O)NCc1ccccc1Cl	none
Cc1nn(CC(=O)c2ccc3c(c2)OCCO3)c(=O)c(C#N)c1C	AHR act 88 | AHR act confirm 91 | PXR counter 18
Clc1cccc(-c2ccc(CNCc3ccccn3)o2)c1	AHR act 121 | AHR act confirm 87 | PXR counter 24
CN1CCc2c(sc3c2C(=O)NC(c2cccs2)N3)C1 (centres undefined)	AHR act 85 | AHR act confirm 92 | PXR counter 37
CC(=O)c1cccc(NC(=O)C(OC(=O)c2cccc(S(=O)(=O)N(C)c3ccccc3)c2)c2ccccc2)c1 (centres undefined)	none
OCCNc1nc(-c2ccccc2)nc2c1oc1ccccc12	AHR act 103.8 | AHR act confirm 95.8 | PXR counter 26.1
c1ccc(CCNc2ncnc3scc(C4COc5ccccc5O4)c23)cc1 (centres undefined)	AHR act 98.5 | AHR act confirm 100.5 | PXR counter 23.0
O=C(/C=C/c1ccc(Br)cc1)c1ccco1	none
COc1ccccc1C(=O)Nc1ccc2c(c1)CN(Cc1cnc(C)s1)CC2	AHR act 113 | AHR act confirm 56 | PXR counter 13
O=C(NCC(=O)N1CCCCCCC1)c1ccccc1Br	none
Cc1ccc(Cc2c(-c3ccc(Cl)cc3)nc3ccc(Cl)cn23)cc1	none (no result: AHR act)
Cc1ccc(S(=O)(=O)N/N=C/c2cccc(OC3CSC3)c2)cc1	none
CCOC(=O)c1cccc(C(=O)Nc2nc3ccc(OC)cc3s2)n1	none
Cc1nc(NCCc2ccc(F)cc2)c(C#N)c(C)c1[N+](=O)[O-]	AHR act 108 | AHR act confirm 113 | PXR counter 24
CC1=C(C#N)C(NC(=O)c2ccc(C)cc2)(C(F)(F)F)C(=O)N1 (centres undefined)	none
Oc1c(Br)cc(C2N=C(c3ccccc3)NO2)cc1Br (centres undefined)	AHR act 94 | AHR act confirm 92 | PXR counter 18
O=C(c1ccccc1)c1coc2ccc(O)c(Cl)c12	none
O=C(Nc1ccccc1C(=O)N/N=C/c1ccc(O)cc1)c1ccccc1	AHR act 102.6 | AHR act confirm 88.3 | PXR counter 28.3
Cc1ccsc1C1NC(=O)c2c(sc3c2CCN(C)C3)N1 (centres undefined)	AHR act 92 | AHR act confirm 54 | PXR counter 17
COc1ccccc1CNC(=O)CSc1ccc(C(=O)Nc2ccccc2OC)cc1[N+](=O)[O-]	AHR act 90 | AHR act confirm 85 | PXR counter 105
Cc1cnc(C(=O)OCC(=O)NCCc2ccccc2)cn1	none
O=C(/C=C/c1ccccn1)c1cc(Cl)cc(Cl)c1O	AHR act 83 | AHR act confirm 113 | PXR counter 219
O=C(Nc1ccon1)Nc1cc(Cl)ccc1Cl	AHR act 122 | AHR act confirm 101 | PXR counter 11
COc1cc(/C=N/N=C2/NC(=O)C(c3ccccc3)S2)ccc1O (centres undefined)	none
O=C(Nc1ccccc1)OCC1CCCN2CCCCC12 (centres undefined)	none
COc1ccc(-c2noc(-c3ccc(Br)o3)n2)cc1	AHR act 79.3 | AHR act confirm 106.9 | PXR counter 17.2
Cc1ccc(C2C(=O)N(C3CCC(C)CC3)CC(=O)N2C2CCCC2)cc1 (centres undefined)	none
Cc1cc(O)ccc1NC(=O)c1ccccc1	none
COc1cc(NC(=O)C/C(C)=N/NC(=O)C(=O)NCCO)c(OC)cc1Cl	AHR act 81 | AHR act confirm inactive | PXR counter 11
COc1ccc(C(=O)Nc2c(O)ccc3ccccc23)cc1	AHR act 79 | AHR act confirm 67 | PXR counter inactive
Cc1ccc2nc(-c3ccccc3O)c(Nc3ccc4c(c3)OCCO4)n2c1	none
COC(=O)NCN1C(=O)C2C3C=CC(C3)C2C1=O (centres undefined)	none
CN(C)c1cccc2c1c(NC(=O)Nc1ccc(F)cc1F)nn2C	none
COc1ccc([N+](=O)[O-])cc1Nc1ncnc2ccccc12	none
CCOc1ccccc1-n1c(SCC(N)=O)nnc1-c1ccco1	none (no result: DAX1 inh-1, ssDAF-12 act, hgDAF12 agonist, hcDAF12 agonist)
COC(=O)c1ccc(C)cc1	none
COc1cc(NC(=O)C/C(C)=N/NC(=O)C2CCCCC2)c(OC)cc1Cl	AHR act 105 | AHR act confirm inactive | PXR counter inactive
CCc1cc(C(=O)N/N=C/c2c(C)[nH]c3ccccc23)cs1	AHR act 99 | AHR act confirm 83 | PXR counter 28
